Assay results from PubChem BioAssay.
Calls of active or inactive are those of the source.

Assays:
[1] = optical density shifts of acrAB sulA E. coli – strain DRC41, OD650, 48 h, E. coli filamentation inducer project, primary screen (AID 1152); conditions: higher = more signal, called active from +8 up or from −8 down;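 note: E. coli MC1000 strain DRC41 lacking acrAB efflux pump and sulA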
[2] = probe aLefty1 binding on compound microarray – biochemical, small-molecule microarray, 635/667 nm fluorescence, primary screen (AID 1153); conditions: higher = more signal;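 note: score merges spot fluorescence with signal-to-noise ratio from the scanned slide images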
[3] = plasmodial surface anion channel blockers, osmotic lysis – cell-based, P. falciparum Indochina, OD700, 1 h, primary screen (AID 1154); conditions: P. falciparum Indochina infected RBC osmotic lysis, higher = more signal, called active from +8 up or from −8 down
[4] = plasmodial surface anion channel blockers, osmotic lysis – cell-based, P. falciparum Indochina, OD700, 2 h, primary screen (AID 1155);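 note: lysis reports solute entry through the parasite surface anion channel PSAC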; conditions: P. falciparum Indochina infected erythrocytes, higher = more signal, called active from +8 up or from −8 down
[5] = changes in parasitized red cell lysis, either direction – P. falciparum Indochina, OD700, 3 h, PSAC antagonist project, primary screen (AID 1156); conditions: P. falciparum-infected erythrocytes, osmotic lysis, higher = more signal, called active from +8 up or from −8 down
[6] = plasmodial surface anion channel blockers, osmotic lysis – cell-based, P. falciparum Indochina, OD700, 18 h, primary screen (AID 1157); conditions: P. falciparum Indochina infected erythrocytes, osmotic lysis OD700, 18 h; higher = more signal, called active from +8 up or from −8 down
[7] = S6 kinase pathway phospho-S6 level changes – cell-based, A549, cytoblot, luminescence, serum-stimulated, primary screen (AID 1158); conditions: 5 h, higher = more signal;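 note: serum-stimulated A549 lung adenocarcinoma cells; signal is phosphorylated S6 detected by cytoblot immunostaining with HRP secondary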
[8] = biological target: NADPH oxidase 2 (Homo sapiens) (UniProt P04839); experiment: compounds shifting NOX2 Amplex Red fluorescence – cell-based, HEK293-NOX2, PMA-stimulated, NOX inhibitor project, primary screen (AID 1159); conditions: 45 min, higher = more signal, called active from +8 up or from −8 down; note: test concentration not given here
[9] = biological target: NADPH oxidase 4 (Homo sapiens) (UniProt Q9NPH5); experiment: compounds shifting NOX4 Amplex Red fluorescence – cell-based, HEK293-NOX4, tetracycline-induced, NOX inhibitor project, primary screen (AID 1160); conditions: HEK293-NOX4, Amplex Red H2O2 fluorescence, 45 min; higher = more signal, called active from +8 up or from −8 down
[10] = biological target: NADPH oxidase 5 (Homo sapiens) (UniProt Q96PH1); experiment: compounds shifting NOX5 Amplex Red fluorescence – cell-based, HEK293-NOX5, NOX inhibitor project, primary screen (AID 1161); conditions: HEK293-NOX5, ionomycin, 45 min, higher = more signal
[11] = compound effects on lung adenocarcinoma cell viability – A549, calcein-AM fluorescence, 48 h, basal, profiling panel (AID 1162); conditions: higher = more signal; note: test concentration not given here
[12] = compound effects on differentiated 3T3-L1 adipocyte viability – cell-based, 3T3-L1 adipocytes, calcein-AM fluorescence, 48 h, basal, profiling panel (AID 1163); conditions: 3T3-L1 adipocytes viability, higher = more signal; note: test concentration not given here
[13] = compound effects on hepatocellular carcinoma cell viability – HepG2, calcein-AM fluorescence, 48 h, basal, profiling panel (AID 1164); conditions: higher = more signal; note: test concentration not given here
[14] = compound effects on multiple myeloma cell viability – MM1S, calcein-AM fluorescence, 48 h, basal, profiling panel (AID 1165); conditions: higher = more signal; note: test concentration not given here
[15] = calcein-AM signal in unstimulated myeloma cells – cell-based, calcein-AM fluorescence, 48 h, PK04 Diversity Set, profiling panel (AID 1166); conditions: RPMI8226 myeloma viability, higher = more signal;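 note: cells grown under basal conditions without added stimulus; test concentration not given here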
[16] = JC-1 mitochondrial signal, unstimulated HepG2 cells – cell-based, JC-1 fluorescence, 24 h, 100 nL compound, profiling panel (AID 1167); conditions: HepG2 mitochondrial potential, higher = more signal; note: test concentration not given here
[17] = JC-1 mitochondrial signal, unstimulated adipocytes – cell-based, JC-1 fluorescence, 3T3-L1 adipocytes, 24 h, 100 nL compound, profiling panel (AID 1168); conditions: JC-1 mitochondrial fluorescence, higher = more signal, called active from +8 up or from −8 down; note: test concentration not given here
[18] = JC-1 mitochondrial signal, unstimulated myeloma cells – cell-based, JC-1 fluorescence, RPMI8226, 24 h, 100 nL compound, profiling panel (AID 1169); conditions: JC-1 mitochondrial potential fluorescence, higher = more signal; note: test concentration not given here
[19] = JC-1 mitochondrial signal, unstimulated MM1S myeloma – cell-based, JC-1 fluorescence, 24 h, 100 nL compound, profiling panel (AID 1170); conditions: MM1S mitochondrial potential, higher = more signal; note: test concentration not given here
[20] = resazurin metabolic signal in A549 cells – cell-based, resazurin fluorescence, 24 h, PK04 Diversity Set, profiling panel (AID 1171); conditions: A549 viability, higher = more signal, called active from +8 up or from −8 down; note: test concentration not given here

NADPH oxidase 5 (Homo sapiens), sequence (Q96PH1 whole entry, looked up): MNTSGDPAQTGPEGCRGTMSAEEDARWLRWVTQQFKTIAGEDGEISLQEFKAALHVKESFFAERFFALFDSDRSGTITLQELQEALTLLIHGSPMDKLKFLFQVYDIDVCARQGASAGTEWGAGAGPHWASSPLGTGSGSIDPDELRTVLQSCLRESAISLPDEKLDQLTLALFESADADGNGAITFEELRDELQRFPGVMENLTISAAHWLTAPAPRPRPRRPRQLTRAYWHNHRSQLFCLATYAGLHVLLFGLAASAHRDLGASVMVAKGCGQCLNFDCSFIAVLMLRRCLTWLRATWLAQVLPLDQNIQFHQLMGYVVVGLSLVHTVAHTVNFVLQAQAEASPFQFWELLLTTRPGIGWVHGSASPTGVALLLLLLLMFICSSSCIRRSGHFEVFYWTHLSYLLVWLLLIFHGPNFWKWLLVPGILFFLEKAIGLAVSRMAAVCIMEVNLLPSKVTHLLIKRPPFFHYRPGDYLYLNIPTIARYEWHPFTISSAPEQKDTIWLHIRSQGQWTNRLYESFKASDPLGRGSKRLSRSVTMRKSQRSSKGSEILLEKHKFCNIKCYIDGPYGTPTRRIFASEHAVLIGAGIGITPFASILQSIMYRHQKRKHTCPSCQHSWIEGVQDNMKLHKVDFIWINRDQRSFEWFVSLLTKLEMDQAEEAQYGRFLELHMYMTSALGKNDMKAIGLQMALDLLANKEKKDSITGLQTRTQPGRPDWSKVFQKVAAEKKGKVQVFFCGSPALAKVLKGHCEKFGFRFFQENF
NADPH oxidase 2 (Homo sapiens), sequence (P04839 whole entry, looked up): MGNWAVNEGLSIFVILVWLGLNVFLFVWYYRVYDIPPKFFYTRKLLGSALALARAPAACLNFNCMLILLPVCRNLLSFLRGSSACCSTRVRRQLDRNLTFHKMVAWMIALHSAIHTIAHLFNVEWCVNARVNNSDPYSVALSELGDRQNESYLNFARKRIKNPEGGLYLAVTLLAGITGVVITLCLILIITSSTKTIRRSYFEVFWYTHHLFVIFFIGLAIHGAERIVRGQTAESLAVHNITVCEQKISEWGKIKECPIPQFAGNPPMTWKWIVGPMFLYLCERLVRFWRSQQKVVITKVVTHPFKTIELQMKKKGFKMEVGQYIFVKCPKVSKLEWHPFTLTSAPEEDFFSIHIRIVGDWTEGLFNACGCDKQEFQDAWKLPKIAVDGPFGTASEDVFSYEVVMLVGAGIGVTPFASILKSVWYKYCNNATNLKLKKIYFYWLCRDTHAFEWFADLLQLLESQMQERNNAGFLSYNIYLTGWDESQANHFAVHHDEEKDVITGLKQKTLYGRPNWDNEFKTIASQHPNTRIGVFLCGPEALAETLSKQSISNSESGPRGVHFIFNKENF
NADPH oxidase 4 (Homo sapiens), sequence (Q9NPH5 whole entry, looked up): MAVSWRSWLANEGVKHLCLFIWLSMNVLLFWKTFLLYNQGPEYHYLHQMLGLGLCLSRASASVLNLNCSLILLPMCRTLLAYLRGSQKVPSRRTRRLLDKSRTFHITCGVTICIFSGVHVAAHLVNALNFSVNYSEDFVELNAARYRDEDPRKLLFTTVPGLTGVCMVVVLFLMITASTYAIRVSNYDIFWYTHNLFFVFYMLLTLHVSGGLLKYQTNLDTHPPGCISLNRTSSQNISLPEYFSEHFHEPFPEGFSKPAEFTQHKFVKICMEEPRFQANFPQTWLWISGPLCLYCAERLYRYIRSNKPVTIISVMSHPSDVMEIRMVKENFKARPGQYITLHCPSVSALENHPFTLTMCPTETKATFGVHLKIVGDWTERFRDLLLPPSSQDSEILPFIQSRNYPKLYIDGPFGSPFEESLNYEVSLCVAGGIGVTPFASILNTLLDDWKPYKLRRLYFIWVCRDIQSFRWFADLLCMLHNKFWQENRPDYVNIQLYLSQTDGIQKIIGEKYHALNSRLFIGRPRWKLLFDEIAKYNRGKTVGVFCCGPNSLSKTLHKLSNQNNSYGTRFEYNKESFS

Structure (SMILES)	z-score [1]	composite z-score [2]	z-score [3]	z-score [4]	z-score [5]	z-score [6]	z-score [7]	z-score [8]	z-score [9]	z-score [10]	z-score [11]	z-score [12]	z-score [13]	z-score [14]	z-score [15]	z-score [16]	z-score [17]	z-score [18]	z-score [19]	z-score [20]
COC(=O)CC=C[C@@H](C)[C@@H](C=NOC[C@@H](O)COCc1ccco1)NS(=O)(=O)c1ccc(C)cc1	0.132 (inactive)	-0.186	1.25 (inactive)	0.418 (inactive)	0.0934 (inactive)	0.391 (inactive)	-0.689	0.017 (inactive)	-0.202 (inactive)	-0.106	-0.393	-0.295	0.3	-0.833	-0.623	-1.23	0.0134 (inactive)	-0.655	-0.436	-0.44 (inactive)
COc1ccc(COC(=O)NN=C2C[C@@H](O)[C@@H](O)[C@@H]3[C@@H]4C(=O)N(C5CCCCC5)C(=O)[C@@H]4CC[C@@H]23)cc1	-0.83 (inactive)	0.94	6.59 (inactive)	1.25 (inactive)	0.101 (inactive)	0.622 (inactive)	-0.185	-0.623 (inactive)	-0.069 (inactive)	0.391	0.0391	1.11	0.494	0.419	0.3	-0.0284	-0.297 (inactive)	-0.375	-0.269	-0.533 (inactive)
CCN1C(=O)[C@H]2[C@H]3[C@H](O)[C@H](O)CC(=NO[C@@H]4O[C@H](CO)[C@@H](O)[C@H](O)[C@H]4O)[C@H]3CC[C@H]2C1=O	-0.462 (inactive)	-0.234	-0.875 (inactive)	0.0108 (inactive)	-0.677 (inactive)	0.109 (inactive)	-0.218	1.4 (inactive)	0.422 (inactive)	-1.28	0.212	-0.158	0.298	-0.0327	-0.982	-0.68	-1.21 (inactive)	0.0397	0.652	0.14 (inactive)
COC(=O)[C@H](C)NC(=O)CCC1CC(OC(=O)NCc2cccc3ccccc23)CC2(CCCC(COC(=O)NCCC(C)C)O2)O1 (stereo not given in full)	0.782 (inactive)	0.423	6.93 (inactive)	0.663 (inactive)	-0.355 (inactive)	0.197 (inactive)	-0.463	1.74 (inactive)	0.703 (inactive)	1.52	0.505	-0.0667	-1.75	-3.38	-3.49	-0.653	0.112 (inactive)	-0.51	-1.82	0.236 (inactive)
C[C@@H](c1ccccc1)N1C(=O)[C@H]2[C@H]3[C@H](O)[C@H](O)CC(=NNC(=O)OCc4ccccc4)[C@@H]3CC[C@H]2C1=O	0.362 (inactive)	-0.0294	0.0012 (inactive)	0.461 (inactive)	-0.694 (inactive)	0.329 (inactive)	-0.136	-0.065 (inactive)	1.07 (inactive)	-0.0584	-0.18	-0.506	-0.468	0.399	-0.253	-0.604	-0.762 (inactive)	0.102	-0.998	-0.427 (inactive)
CC(CCN1CCc2nc(-c3ccccc3)c(-c3ccccc3)cc2C1)=NO[C@@H](C)c1cc(-c2c(C)cc(C)cc2C)no1	-1.03 (inactive)	-0.0099	-0.0185 (inactive)	-0.429 (inactive)	1.5 (inactive)	-1.37 (inactive)	0.831	-0.861 (inactive)	-0.901 (inactive)	-0.296	-0.826	0.998	0.321	-0.494	-1.25	2.47	-1.15 (inactive)	-0.535	-1.62	0.235 (inactive)
CC(=O)OC[C@H]1O[C@H](C#CCC2CCCCC2)C=C[C@@H]1OC(C)=O	0.457 (inactive)	-0.19	2.09 (inactive)	0.138 (inactive)	0.0473 (inactive)	0.125 (inactive)	-0.274	0.217 (inactive)	0.556 (inactive)	1.74	0.422	-0.654	0.503	-3.48	-3.35	-1.1	-0.185 (inactive)	-0.605	-1.99	-0.389 (inactive)
COc1ccc(COC(=O)NN=C2C[C@@H](O)[C@@H](O)[C@@H]3[C@@H]4C(=O)N(Cc5ccccc5)C(=O)[C@@H]4CC[C@@H]23)cc1	0.619 (inactive)	-0.0691	1.48 (inactive)	0.363 (inactive)	-0.188 (inactive)	0.648 (inactive)	-0.12	-6.33 (inactive)	0.284 (inactive)	-0.234	-0.178	-0.641	-0.13	0.458	1.61	0.335	-0.289 (inactive)	0.76	-1.46	0.399 (inactive)
COC(=O)[C@H](C)NC(=O)CCC1CC(OC(=O)NCc2cccc3ccccc23)CC2(CCCC(COC(=O)NCc3cccc(C(F)(F)F)c3)O2)O1 (stereo not given in full)	-0.356 (inactive)	0.0794	1.35 (inactive)	-0.871 (inactive)	0.339 (inactive)	-1.23 (inactive)	1.1	0.352 (inactive)	-0.179 (inactive)	0.0278	0.826	-0.508	-0.918	-3.11	-0.0274	-0.707	0.733 (inactive)	-0.742	-0.905	-1.16 (inactive)
CC(=O)OC[C@H]1O[C@@H](ON=C(C)C)[C@H](OC(C)=O)[C@@H](OC(C)=O)[C@@H]1OC(C)=O	-1.83 (inactive)	0.145	0.421 (inactive)	1.12 (inactive)	0.638 (inactive)	0.539 (inactive)	0.152	1.27 (inactive)	0.378 (inactive)	-0.611	-0.132	0.0138	-0.179	-0.0646	-0.43	-0.0132	-0.763 (inactive)	0.93	0.35	-0.0264 (inactive)
CC(=O)OC[C@H]1O[C@H](CC=NOCC[C@@H]2C=C[C@H](OC(C)=O)[C@@H](COC(C)=O)O2)C=C[C@@H]1OC(C)=O	0.645 (inactive)	0.0483	0.421 (inactive)	0.678 (inactive)	0.286 (inactive)	0.219 (inactive)	-0.696	-0.175 (inactive)	0.484 (inactive)	-0.705	-0.542	-0.282	-0.441	0.0077	-0.786	-0.314	-0.267 (inactive)	0.503	0.394	0.125 (inactive)
C=CC[C@@H]1C=C[C@H](ON=C[C@@H](NS(=O)(=O)c2ccc(C)cc2)[C@H](C)C=CCC(=O)OC)[C@@H](CO)O1	0.171 (inactive)	-0.191	1.16 (inactive)	0.278 (inactive)	0.0436 (inactive)	0.343 (inactive)	-0.738	-0.0272 (inactive)	0.118 (inactive)	-0.286	0.309	0.359	0.405	0.465	-0.915	-0.836	-0.959 (inactive)	0.117	-0.979	-1.03 (inactive)
CC(=O)OC[C@H]1O[C@H](C#CCCc2ccccc2)C=C[C@@H]1OC(C)=O	-0.2 (inactive)	0.233	1.43 (inactive)	0.317 (inactive)	0.182 (inactive)	0.148 (inactive)	-0.427	-1.58 (inactive)	1.39 (inactive)	1.07	0.233	0.292	-0.207	-3.49	-2.48	-0.972	-0.282 (inactive)	-0.353	-1.11	-0.182 (inactive)
CCN1C(=O)[C@H]2[C@H]3[C@H](O)[C@H](O)CC(=NOC(C)CN4CCCc5nc(C)c(C)cc54)[C@@H]3CC[C@H]2C1=O (stereo not given in full)	0.223 (inactive)	0.603	1.25 (inactive)	0.59 (inactive)	-0.121 (inactive)	0.588 (inactive)	-0.461	-1 (inactive)	-0.772 (inactive)	-0.298	0.355	-0.769	-0.283	-1.78	-0.99	0.128	-0.886 (inactive)	0.534	-0.902	-0.696 (inactive)
COC(=O)[C@H](C)NC(=O)CCC1CC(OC(=O)NCc2cccc3ccccc23)CC2(CCCC(COC(=O)NCc3ccccc3)O2)O1 (stereo not given in full)	-0.249 (inactive)	0.378	0.385 (inactive)	-0.254 (inactive)	0.0409 (inactive)	0.0533 (inactive)	0.362	1.42 (inactive)	0.73 (inactive)	1.06	0.217	0.2	-0.653	0.621	0.769	1.46	0.818 (inactive)	0.662	-0.845	2.64 (inactive)
COC(=O)[C@H](CCSC)NC(=O)CC=C[C@@H](C)CO	0.193 (inactive)	-0.101	0.291 (inactive)	0.317 (inactive)	-0.0396 (inactive)	-0.167 (inactive)	0.81	1.58 (inactive)	-1.2 (inactive)	0.613	-0.493	-0.169	0.0826	-1.12	-0.581	0.705	-0.645 (inactive)	-0.545	-1.62	-0.812 (inactive)
